# Laboratory results taken from PubChem BioAssay.
# Calls of active or inactive are those of the source. Unless noted, no stated cut-off is given here; in the data, active means response above about 15%; inactive means the rest.
# Key:
# [1] = RPL19A-GFP modulators, yeast TOR pathway, confirmation, cell-based, S. cerevisiae, flow cytometry, cherry picks, mother/daughter gates (AID 2270;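 active means GFP response below 50% of the DMSO control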); conditions: S. cerevisiae RPL19A-GFP strain, 3 h, at 10 µM, stronger effect = lower value, 100 = same GFP as DMSO wells
# [2] = LAP4-GFP expression modulators in yeast, confirmation, cell-based, cherry picks, flow cytometry, mother/daughter gates (AID 2271;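 active means GFP response above 150% of the DMSO control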;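 further: ratio of sample to DMSO plate mean so 100% equals DMSO level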); conditions: S. cerevisiae LAP4-GFP strain, 3 h, at 10 µM, stronger effect = higher value, 100 means same as DMSO control
# [3] = modulators of MEP2-GFP levels in yeast, confirmation, S. cerevisiae, flow cytometry GFP, cherry picks (AID 2272;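 active means GFP response above 150% of the DMSO control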;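 further: ratio of well signal to plate DMSO mean so 100% equals DMSO level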); conditions: S. cerevisiae MEP2-GFP strain, 3 h, at 10 µM, stronger effect = higher value
# [4] = AGP1-GFP expression modulators, hit retest, confirmation, cell-based, flow cytometry, S. cerevisiae, cherry picks (AID 2273;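 active means GFP response above 150% of the DMSO level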;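 further: median GFP channel fluorescence over the whole cell population gate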); conditions: S. cerevisiae AGP1-GFP strain, 3 h, at 10 µM
# [5] = modulators of CIT2-GFP expression in yeast, confirmation, S. cerevisiae, GFP fusion, cherry picks, mother/daughter gates (AID 2274;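 active means GFP response above 150% of the DMSO level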); conditions: S. cerevisiae CIT2-GFP strain, flow cytometry, 3 h, at 10 µM, stronger effect = higher value
# [6] = inhibitors of CD8+ T cell-vesicle binding, pilot screen, LFA-1/ICAM-1 modulator project, MLPCN validation set, flow cytometry (AID 2523;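 active means response below a set limit, under 55% cells CD8-positive and vesicle-bound, and CD8 cells' 90th-percentile brightness under 279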;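 on vesicle binding response: mean PE anti-B7-1 fluorescence of CD8+ cells relative to row control; 100% = QL9-loaded vesicles with DMSO vehicle in the same plate row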); conditions: 2C mouse CD8+ T cells, at 7 µM, stronger effect = lower value; double positive events: measured here: CD8+/vesicle+ event percentage
# [7] = molecular target: Integrin beta-1 (Homo sapiens) + Integrin alpha-4 (Homo sapiens) (UniProt P13612+P05556); test: inhibition of HUTS-21 binding to VLA-4, pilot screen, VLA-4 allosteric modulator project, U937 cells, HUTS-21 mAb, flow cytometry, validation set (AID 2674;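 active means inhibition above 50%, about 3 SD of the validation set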;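 further: antibody binding induced by the VLA-4 ligand LDV present at three times its Kd; 0% = LDV ligand with antibody and no compound and 100% = antibody without LDV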); conditions: HUTS-21 LIBS mAb binding, at 6.7 µM, stronger effect = higher value, binding induced by LDV ligand
# [8] = superoxide lowering in aged yeast cells, pilot screen, validation compound set (AID 2706;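 active means superoxide response below 65% of plate, a cut near 3 SD across the whole screen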;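 further: yeast exposed to compound for one week at 30 degrees C before staining; 100% = mean of all compound wells on the same plate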); conditions: S. cerevisiae aging, superoxide DHE fluorescence; at 10 µM, stronger effect = lower value
# [9] = molecular target: Beta-adrenergic receptor kinase 1 (Homo sapiens) (UniProt P25098); test: GRK2 binders displacing RNA aptamer, biochemical, validation, human GRK2, bead flow cytometry (AID 488806;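 active means aptamer binding inhibition above 30%, about 3 SD of noise from non-fluorescent compounds; inactive means inhibition at or below 30%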); conditions: bead-bound GRK2, FAM-aptamer displacement, at 10 µM, stronger effect = higher value
# [10] = molecular target: Beta-2 adrenergic receptor (Homo sapiens) (UniProt P07550); test: beta2AR agonists driving receptor internalization, pilot screen, cell-based, FAP fluorogen, flow cytometry, validation set (AID 504459;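 active means percent response above 42, roughly 3 SD of non-fluorescent test compounds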;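 further: agonist-driven loss of surface beta2AR via internalization measured by FAP dye flow cytometry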); conditions: Am2.2-beta2AR cells, FAP surface receptor flow cytometry; at 10 µM; stronger effect = higher value
# [11] = molecular target: AP-2 complex subunit beta (Homo sapiens) (UniProt P63010); test: inhibitors of arrestin peptide binding to AP2, pilot screen, biochemical, validation set, GST-AP2 beads, flow cytometry (AID 504541;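 active means inhibition above 54%, about 3 SD of non-fluorescent compounds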;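 further: AP2 carries R879A mutation and is captured from E. coli lysate; bead-bound FITC arrestin peptide fluorescence measuring arrestin peptide binding to AP2; 0% = DMSO wells and 100% = excess unlabeled arrestin peptide control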); conditions: FITC arrestin peptide, at 10 µM, stronger effect = higher value, AP2 beta2 appendage fragment, R879A mutant
# [12] = yeast V-ATPase proton transport modulators, S. cerevisiae, pHLuorin, HTS validation (AID 504600);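 further: plate controls were DMSO for no effect and reference compound for full effect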; conditions: S. cerevisiae pHLuorin cytosolic pH, at 10 µM, stronger effect = higher value
# [13] = test system: anti-desmoglein-3 scFv antibody binding to human DSG3; test: inhibitors of anti-DSG3 scFv binding to DSG3, pilot screen, biochemical, validation compound set, bead-based, flow cytometry (AID 588368;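 active means binding below the plate cutoff, the plate median minus 3 SD, with a reading above zero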;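 further: signal is the median channel fluorescence of bead-bound GFP antibody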); conditions: Protein G beads, DSG3-Fc, scFv-GFP binding, at 10 µM, stronger effect = lower value
# [14] = inhibitors of fungal efflux pumps CDR1, CDR2, MDR1, pilot screen, validation compound set, multiplex, phenotypic (AID 588506;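 active means efflux inhibition above 0.42, the validation set average plus 4 SD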;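 further: Nile Red retained in cells so higher fluorescence means more efflux inhibition; 0 = negative control wells and 1 = enniatin B 25 µM full block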); conditions: S. cerevisiae pump-expressing triplex, Nile Red efflux flow cytometry; at 10 µM; stronger effect = higher value; the pumps come from Candida albicans
# [15] = molecular target: ATP-binding cassette sub-family B member 6 (Homo sapiens) (UniProt Q9NP58); test: ABCB6 transporter inhibitors, pilot screen, K562-ABCB6 cells, flow cytometry, validation set (AID 588550;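 active means inhibition above the screen-wide mean plus 3 SD, about 51%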;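 further: 0% = DMSO wells and 100% = benzethonium chloride 70 µM positive control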); conditions: K562-ABCB6 porphyrin accumulation, 1 h, at 10 µM, stronger effect = higher value
# [16] = promoters of myeloid differentiation in arrested cells, primary screen, cell-based, GFP/MAC1 double positive, flow cytometry, validation set (AID 588685;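 active means differentiation response of at least 50%, scaled between solvent and reference control, from cells with both markers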;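 further: compound exposure lasts four days before antibody staining and flow analysis; 0% = DMSO wells and 100% = 5 µM fulvestrant positive control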); conditions: ER-HoxA9 marrow cells, stronger effect = higher value, normalized: vehicle 0, fulvestrant 100
# [17] = measured here: daughter cell gate
# [18] = measured here: mother cell gate
# Sequence of ATP-binding cassette sub-family B member 6 (Homo sapiens) (Q9NP58 whole entry, looked up): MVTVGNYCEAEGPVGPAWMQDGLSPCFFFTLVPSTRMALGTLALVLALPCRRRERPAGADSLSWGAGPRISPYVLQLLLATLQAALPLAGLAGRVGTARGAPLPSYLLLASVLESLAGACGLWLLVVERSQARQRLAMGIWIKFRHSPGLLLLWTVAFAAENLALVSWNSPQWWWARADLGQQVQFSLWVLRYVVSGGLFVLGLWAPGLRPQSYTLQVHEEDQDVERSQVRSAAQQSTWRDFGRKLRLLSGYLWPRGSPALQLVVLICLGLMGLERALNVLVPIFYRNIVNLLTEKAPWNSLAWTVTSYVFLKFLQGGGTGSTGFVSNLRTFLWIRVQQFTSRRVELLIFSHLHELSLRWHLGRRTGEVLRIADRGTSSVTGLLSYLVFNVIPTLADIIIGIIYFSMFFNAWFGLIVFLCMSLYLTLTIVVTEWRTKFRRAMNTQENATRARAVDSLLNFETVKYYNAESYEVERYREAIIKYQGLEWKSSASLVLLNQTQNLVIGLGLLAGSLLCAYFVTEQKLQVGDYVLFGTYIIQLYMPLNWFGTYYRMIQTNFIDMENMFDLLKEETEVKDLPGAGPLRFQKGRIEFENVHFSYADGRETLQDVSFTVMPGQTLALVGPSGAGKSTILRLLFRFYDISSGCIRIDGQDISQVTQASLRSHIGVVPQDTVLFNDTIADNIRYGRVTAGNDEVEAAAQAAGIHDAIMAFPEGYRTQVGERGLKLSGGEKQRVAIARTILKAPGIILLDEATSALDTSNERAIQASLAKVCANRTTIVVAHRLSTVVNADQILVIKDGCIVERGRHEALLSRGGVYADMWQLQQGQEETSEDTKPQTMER
# Sequence of Integrin beta-1 (Homo sapiens) + Integrin alpha-4 (Homo sapiens) (P05556 whole entry, looked up): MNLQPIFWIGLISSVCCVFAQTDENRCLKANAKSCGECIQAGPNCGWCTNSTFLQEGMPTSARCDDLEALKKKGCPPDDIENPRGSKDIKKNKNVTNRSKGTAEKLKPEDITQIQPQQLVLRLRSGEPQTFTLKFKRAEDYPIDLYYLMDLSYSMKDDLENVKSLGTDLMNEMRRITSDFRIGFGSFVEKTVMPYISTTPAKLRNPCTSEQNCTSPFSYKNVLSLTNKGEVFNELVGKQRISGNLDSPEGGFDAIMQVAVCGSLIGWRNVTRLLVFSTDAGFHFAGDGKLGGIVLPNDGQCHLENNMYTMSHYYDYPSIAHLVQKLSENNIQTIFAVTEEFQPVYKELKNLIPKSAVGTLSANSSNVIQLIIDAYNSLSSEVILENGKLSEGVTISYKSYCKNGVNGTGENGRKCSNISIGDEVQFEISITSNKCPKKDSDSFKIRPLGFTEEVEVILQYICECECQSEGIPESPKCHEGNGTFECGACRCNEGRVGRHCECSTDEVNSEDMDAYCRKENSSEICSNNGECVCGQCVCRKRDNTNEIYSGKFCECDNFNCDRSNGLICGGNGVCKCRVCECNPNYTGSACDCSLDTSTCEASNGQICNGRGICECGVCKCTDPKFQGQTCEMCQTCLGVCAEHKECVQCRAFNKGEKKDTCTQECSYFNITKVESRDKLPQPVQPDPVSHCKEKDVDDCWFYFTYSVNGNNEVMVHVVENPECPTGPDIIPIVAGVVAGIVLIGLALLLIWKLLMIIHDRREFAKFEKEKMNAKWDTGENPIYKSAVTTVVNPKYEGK
# Sequence of Integrin beta-1 (Homo sapiens) + Integrin alpha-4 (Homo sapiens) (P13612 whole entry, looked up): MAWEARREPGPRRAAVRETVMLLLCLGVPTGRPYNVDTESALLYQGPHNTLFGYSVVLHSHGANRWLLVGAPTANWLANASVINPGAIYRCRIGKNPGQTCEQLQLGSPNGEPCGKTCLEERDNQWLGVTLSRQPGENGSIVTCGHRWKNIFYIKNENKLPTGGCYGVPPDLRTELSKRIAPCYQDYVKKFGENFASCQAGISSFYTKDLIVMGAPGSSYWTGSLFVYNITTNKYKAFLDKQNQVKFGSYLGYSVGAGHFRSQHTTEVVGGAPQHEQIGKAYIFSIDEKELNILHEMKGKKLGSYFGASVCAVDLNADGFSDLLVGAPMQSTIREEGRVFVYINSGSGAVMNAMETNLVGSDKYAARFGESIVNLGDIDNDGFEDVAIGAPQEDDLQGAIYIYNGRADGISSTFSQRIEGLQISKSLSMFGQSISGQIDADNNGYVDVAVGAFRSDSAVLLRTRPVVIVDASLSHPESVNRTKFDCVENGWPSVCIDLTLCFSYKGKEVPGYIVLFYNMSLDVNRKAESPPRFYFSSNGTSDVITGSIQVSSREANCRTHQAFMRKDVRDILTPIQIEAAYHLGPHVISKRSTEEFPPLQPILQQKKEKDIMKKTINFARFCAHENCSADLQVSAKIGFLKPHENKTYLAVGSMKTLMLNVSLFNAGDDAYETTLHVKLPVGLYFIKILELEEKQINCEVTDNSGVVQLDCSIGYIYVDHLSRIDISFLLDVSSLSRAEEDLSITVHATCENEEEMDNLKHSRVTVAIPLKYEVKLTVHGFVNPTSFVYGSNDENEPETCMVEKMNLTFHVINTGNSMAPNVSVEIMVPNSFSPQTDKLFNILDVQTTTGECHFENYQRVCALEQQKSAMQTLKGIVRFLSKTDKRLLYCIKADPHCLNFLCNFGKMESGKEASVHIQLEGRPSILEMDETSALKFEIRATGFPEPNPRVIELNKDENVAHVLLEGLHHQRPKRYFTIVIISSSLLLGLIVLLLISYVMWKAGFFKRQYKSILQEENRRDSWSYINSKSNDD
# Sequence of Beta-2 adrenergic receptor (Homo sapiens) (P07550 whole entry, looked up): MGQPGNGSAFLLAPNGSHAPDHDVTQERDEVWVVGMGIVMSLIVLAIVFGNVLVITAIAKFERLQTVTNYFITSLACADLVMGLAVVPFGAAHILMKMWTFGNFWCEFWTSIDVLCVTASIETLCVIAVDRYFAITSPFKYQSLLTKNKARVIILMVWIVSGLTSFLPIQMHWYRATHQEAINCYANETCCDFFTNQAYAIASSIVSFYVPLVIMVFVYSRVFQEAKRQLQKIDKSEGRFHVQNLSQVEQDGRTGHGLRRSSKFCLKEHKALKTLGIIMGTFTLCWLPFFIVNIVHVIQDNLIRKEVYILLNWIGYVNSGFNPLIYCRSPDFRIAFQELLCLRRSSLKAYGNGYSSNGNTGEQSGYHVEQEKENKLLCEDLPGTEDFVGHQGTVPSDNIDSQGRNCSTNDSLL
# Sequence of AP-2 complex subunit beta (Homo sapiens) (P63010 whole entry, looked up, the tested form may be a part, one chain of several): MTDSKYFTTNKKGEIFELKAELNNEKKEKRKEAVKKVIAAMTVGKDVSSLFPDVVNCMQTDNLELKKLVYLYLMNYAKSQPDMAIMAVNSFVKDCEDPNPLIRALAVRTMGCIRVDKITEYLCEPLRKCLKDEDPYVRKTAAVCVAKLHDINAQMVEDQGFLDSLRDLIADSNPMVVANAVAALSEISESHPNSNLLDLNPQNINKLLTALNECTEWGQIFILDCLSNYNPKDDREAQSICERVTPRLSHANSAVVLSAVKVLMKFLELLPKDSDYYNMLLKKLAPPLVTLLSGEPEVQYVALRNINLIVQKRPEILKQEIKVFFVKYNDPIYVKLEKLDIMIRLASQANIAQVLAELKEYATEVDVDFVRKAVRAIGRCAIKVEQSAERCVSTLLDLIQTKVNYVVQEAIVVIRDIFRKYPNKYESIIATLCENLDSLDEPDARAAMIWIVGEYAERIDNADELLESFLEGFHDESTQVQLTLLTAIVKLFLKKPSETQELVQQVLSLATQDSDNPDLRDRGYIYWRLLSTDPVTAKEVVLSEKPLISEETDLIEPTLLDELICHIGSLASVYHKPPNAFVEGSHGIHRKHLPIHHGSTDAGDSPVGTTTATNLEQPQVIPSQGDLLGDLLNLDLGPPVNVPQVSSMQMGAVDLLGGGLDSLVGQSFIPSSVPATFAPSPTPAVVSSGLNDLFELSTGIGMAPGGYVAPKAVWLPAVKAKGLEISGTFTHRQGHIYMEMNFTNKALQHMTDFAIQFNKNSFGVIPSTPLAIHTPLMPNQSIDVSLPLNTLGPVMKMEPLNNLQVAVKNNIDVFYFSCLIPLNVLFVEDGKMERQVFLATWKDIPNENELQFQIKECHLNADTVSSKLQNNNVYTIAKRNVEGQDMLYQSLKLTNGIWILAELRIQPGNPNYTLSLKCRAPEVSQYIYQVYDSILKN
# Sequence of Beta-adrenergic receptor kinase 1 (Homo sapiens) (P25098 whole entry, looked up): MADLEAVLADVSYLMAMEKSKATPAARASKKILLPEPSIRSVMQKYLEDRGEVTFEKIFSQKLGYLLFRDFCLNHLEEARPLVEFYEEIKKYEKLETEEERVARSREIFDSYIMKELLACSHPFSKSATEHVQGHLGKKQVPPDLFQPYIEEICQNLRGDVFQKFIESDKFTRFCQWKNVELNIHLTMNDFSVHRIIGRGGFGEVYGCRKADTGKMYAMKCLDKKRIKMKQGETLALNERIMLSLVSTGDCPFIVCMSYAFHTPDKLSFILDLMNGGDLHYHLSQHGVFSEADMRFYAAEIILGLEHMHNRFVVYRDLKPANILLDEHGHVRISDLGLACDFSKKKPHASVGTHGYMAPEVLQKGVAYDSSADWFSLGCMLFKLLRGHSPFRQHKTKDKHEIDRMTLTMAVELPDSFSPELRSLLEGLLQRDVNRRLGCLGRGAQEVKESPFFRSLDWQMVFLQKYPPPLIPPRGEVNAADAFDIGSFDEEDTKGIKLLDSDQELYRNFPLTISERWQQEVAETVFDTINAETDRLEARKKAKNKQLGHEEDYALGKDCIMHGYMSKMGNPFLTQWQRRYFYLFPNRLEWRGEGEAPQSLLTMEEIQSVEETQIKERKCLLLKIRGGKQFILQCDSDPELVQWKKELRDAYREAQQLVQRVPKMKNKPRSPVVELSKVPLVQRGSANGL
Compound,GFP response vs DMSO [1],GFP response relative to DMSO [2],GFP response vs DMSO [3],"GFP response, % of DMSO [4]","GFP response, % of DMSO [5]","GFP response, % of DMSO [5, 17]",double positive events [6],vesicle binding response [6],inhibition [7],superoxide response (% of plate) [8],aptamer binding inhibition [9],response [10],inhibition [11],response [12],binding (% of control) [13],efflux inhibition (fraction of control) [14],inhibition [15],differentiation response [16],"GFP response, % of DMSO [5, 18]"
O=C(O)CSC1CC(=O)N(c2ccc(Cl)cc2)C1=O (centres undefined),93.1% (inactive),102% (inactive),108% (inactive),97.3% (inactive),104% (inactive),90.5%,–,–,–,–,–,–,–,–,–,–,–,–,–
Cc1cccc(N=c2oc3cc(O)ccc3cc2C(N)=O)c1,96.5% (inactive),100% (inactive),106% (inactive),102% (inactive),108% (inactive),90.5%,–,–,–,–,–,–,–,–,–,–,–,–,–
CCc1cc(=O)oc2cc(OCC=C(C)C)ccc12,–,–,–,–,–,–,66.7%,297% (inactive),26.9% (inactive),89.5% (inactive),6% (inactive),1.45% (inactive),-1.05% (inactive),-0.58% (inactive),103% (inactive),-0.03 (inactive),3% (inactive),-18.4% (inactive),–
CCN(CC)CCCN(C(=O)c1cccs1)c1nc(-c2ccc(OC)cc2)cs1,104% (inactive),98.7% (inactive),109% (inactive),98% (inactive),107% (inactive),101%,–,–,–,–,–,–,–,–,–,–,–,–,101%
CCC(=O)OCCNc1cc(Sc2nc3ccccc3s2)c2nonc2c1[N+](=O)[O-],90.5% (inactive),254% (active),97.8% (inactive),124% (inactive),80.8% (inactive),–,–,–,–,–,–,–,–,–,–,–,–,–,–
CC(OC(=O)c1cccs1)C(=O)Nc1nc(-c2ccccc2)cs1 (centres undefined),98.7% (inactive),94.2% (inactive),99.5% (inactive),94.9% (inactive),101% (inactive),–,–,–,–,–,–,–,–,–,–,–,–,–,–
CCCCNC(=O)c1cc2c(=O)n3cccc(C)c3nc2n(Cc2ccncc2)c1=N,97.2% (inactive),96.5% (inactive),102% (inactive),102% (inactive),104% (inactive),96.4%,–,–,–,–,–,–,–,–,–,–,–,–,95.6%
CN(C)CCCN(C(=O)c1cccs1)c1nc(-c2ccccc2)cs1,98% (inactive),90.7% (inactive),102% (inactive),100% (inactive),101% (inactive),–,–,–,–,–,–,–,–,–,–,–,–,–,–
CCc1cn([C@H]2C[C@H](O)[C@@H](CO)O2)c(=O)[nH]c1=O,–,–,–,–,–,–,71.1%,232% (inactive),-0.33% (inactive),95.6% (inactive),-1% (inactive),7.43% (inactive),3.19% (inactive),-0.71% (inactive),100% (inactive),-0.42 (inactive),16% (inactive),1.64% (inactive),–
COc1ccccc1-c1c(C(F)(F)F)oc2cc(OC(=O)c3ccc([N+](=O)[O-])cc3)ccc2c1=O,–,–,–,–,–,–,61.5%,160% (inactive),-1.97% (inactive),49.2% (active),2% (inactive),-19.4% (inactive),-4.55% (inactive),1.11% (inactive),99.3% (inactive),0.04 (inactive),1% (inactive),-5.97% (inactive),–
O=C(CCCC(=O)OCC1CCCO1)OCC1CCCO1 (centres undefined),–,–,–,–,–,–,65.5%,131% (inactive),4.52% (inactive),93.2% (inactive),-3% (inactive),2.91% (inactive),-6.03% (inactive),2.81% (inactive),99.4% (inactive),-0.02 (inactive),15% (inactive),2.46% (inactive),–
C/C(NC(=O)c1cccs1)=C1\C(=O)C[C@@H]2[C@H]1C2(C)C,–,–,–,–,–,–,56.1%,193% (inactive),0.59% (inactive),102% (inactive),-8% (inactive),-39.8% (inactive),-13% (inactive),-6.85% (inactive),105% (inactive),-0.04 (inactive),9% (inactive),-11.9% (inactive),–
O=C(NOC(=O)c1ccccc1)c1ccccc1,108% (inactive),118% (inactive),130% (inactive),88.2% (inactive),113% (inactive),103%,–,–,–,–,–,–,–,–,–,–,–,–,96.6%
O=C(c1ccc([N+](=O)[O-])cc1)N1CCSC1c1ccccc1Cl (centres undefined),–,–,–,–,–,–,77.4%,441% (inactive),-9.98% (inactive),91% (inactive),4% (inactive),-12.5% (inactive),-8.18% (inactive),-2.22% (inactive),101% (inactive),-0.1 (inactive),5% (inactive),0.8% (inactive),–
COc1ccc(N2C(=O)[C@@H]3Cc4ccccc4CN3C2=O)cc1,–,–,–,–,–,–,63.2%,211% (inactive),14.6% (inactive),89.7% (inactive),5% (inactive),12.1% (inactive),-2.78% (inactive),-2.4% (inactive),107% (inactive),0.01 (inactive),7% (inactive),18.4% (inactive),–
Cc1ccc2c(CN3CCN(Cc4ccc5c(c4)OCO5)CC3)cc(=O)oc2c1C,–,–,–,–,–,–,58.4%,88.4% (inactive),-7.79% (inactive),87.4% (inactive),-2% (inactive),-2.16% (inactive),4.85% (inactive),-2.29% (inactive),106% (inactive),-0.28 (inactive),-11% (inactive),-6.03% (inactive),–
CNCCc1ccccn1,–,–,–,–,–,–,60%,212% (inactive),15.1% (inactive),122% (inactive),-6% (inactive),-19.8% (inactive),-12.3% (inactive),-10.1% (inactive),100% (inactive),0 (inactive),1% (inactive),2.89% (inactive),–
CN(C)CCCNc1ncnc2c1cnn2-c1ccccc1,–,–,–,–,–,–,70.3%,336% (inactive),16% (inactive),94.4% (inactive),-2% (inactive),8.67% (inactive),-0.95% (inactive),1.69% (inactive),97% (inactive),0.12 (inactive),12% (inactive),23.2% (inactive),–
C[C@H](NC(=O)Nc1ccccc1F)C(=O)O,–,–,–,–,–,–,66%,272% (inactive),-12.7% (inactive),106% (inactive),6% (inactive),-5.56% (inactive),-4.89% (inactive),-9.72% (inactive),101% (inactive),-0.24 (inactive),7% (inactive),-10.4% (inactive),–
C=CCNC(=S)N1CCc2c([nH]c3ccccc23)C1C (centres undefined),–,–,–,–,–,–,60.6%,194% (inactive),15.1% (inactive),99% (inactive),-3% (inactive),-13% (inactive),-13.8% (inactive),2.11% (inactive),102% (inactive),-0.09 (inactive),15% (inactive),-11.9% (inactive),–
COc1ccc(C(=O)Nc2nc3ccccc3c(=O)[nH]2)cc1,–,–,–,–,–,–,65.5%,352% (inactive),3.67% (inactive),84.4% (inactive),0% (inactive),37.4% (inactive),4.94% (inactive),-8.54% (inactive),99.1% (inactive),-0.03 (inactive),4% (inactive),0% (inactive),–
CCS(=O)(=O)Nc1cc(OC)c(OC)cc1Cc1nccc2cc(OC)c(OC)cc12,–,–,–,–,–,–,57.8%,90.7% (inactive),-9.63% (inactive),93.2% (inactive),-1% (inactive),-40% (inactive),-7.26% (inactive),4.6% (inactive),106% (inactive),0.08 (inactive),0% (inactive),-5.97% (inactive),–
CCn1c2ccccc2c2cc(CC(N)=O)ccc21,–,–,–,–,–,–,60.8%,153% (inactive),20.2% (inactive),92.7% (inactive),-1% (inactive),-19.5% (inactive),1.51% (inactive),-10.1% (inactive),103% (inactive),0.04 (inactive),5% (inactive),-0.06% (inactive),–
Cc1csc(-c2coc3cc(O)cc(C)c3c2=O)n1,–,–,–,–,–,–,63.8%,138% (inactive),2.3% (inactive),119% (inactive),2% (inactive),0.13% (inactive),13.4% (inactive),-4.09% (inactive),97.4% (inactive),-0.03 (inactive),17% (inactive),2.4% (inactive),–
CCCCC[C@H](O)/C=C/[C@@H]1[C@@H](C/C=C\CCCC(=O)O)[C@H]2CO[C@@H]1C2,–,–,–,–,–,–,59%,192% (inactive),-8.78% (inactive),110% (inactive),-1% (inactive),-18.1% (inactive),1.57% (inactive),-0.38% (inactive),101% (inactive),0.08 (inactive),-1% (inactive),-10.9% (inactive),–
COc1cccc(N2CC34C=CC(O3)C(C(=O)O)C4C2=O)c1 (centres undefined),–,–,–,–,–,–,60.2%,168% (inactive),-19.5% (inactive),97.6% (inactive),0% (inactive),-21.5% (inactive),28.1% (inactive),-2.62% (inactive),102% (inactive),0.08 (inactive),3% (inactive),44% (inactive),–
